Measured values: the supplement of paper PMC11417369
± gives the standard deviation of the averaged measurements. Over roughly 25,000 sequences, “ln(normalized median fluorescence intensity)” has its median near 7.9; the highest 2% begin near 11. The sample as a whole holds a higher share of the highest values than the screen did.

Test system: PfAP2-I AP2 domain 3 (GST-tagged)
Assay: gcPBM binding intensity (ln(normalized median fluorescence intensity)); higher = stronger DNA binding
How it was run: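 Probes on an Agilent 4 × 180k array were primer-extended, double-stranded and 36 bp long, taken from intergenic genomic regions, with negative controls added. GST-tagged P. falciparum DNA-binding domains from E. coli, about 25 μg on average, were applied to the array for 1 h in 1× PBS containing 1% milk, 0.2 mg/ml BSA, 0.5% salmon testes DNA and 0.03% Triton X-100. Binding intensity, obtained after Alexa488 anti-GST antibody detection and a 488 nm scan, is the highest Masliner-normalised natural-log median intensity across replicate spots of either probe orientation.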

Row | Sequence | gcPBM binding intensity (ln)
1 | TTAAAGCACCCATGCACACACACAAGGGAAAAGAAA [CACACA_site4289] | 10.9 ± 0.92
2 | AAATATAATTAATGATGTACACTTATAGATATTGAT [XGTACX_site8435] | 8.09 ± 0.24
3 | TTTTCTCTAAAAAGGTGTACAACTAATAATGCACTG [XGTACX_site6074] | 11.4 ± 0.31
4 | CGTTATATCAAAGGAGTGCATTATGAATACGTTTTA [GTGCAC_site9837] | 11.4 ± 0.65
5 | TATGTCCATATTTCCACACACATATTATTTTTATAT [CACACA_site3798] | 8.18 ± 0.53
6 | AGTGACACCAAAGGGGTGCAATGAAATTAAAAATAT | 10.7 ± 0.24
7 | TTTTTCATTTAGCTTTTACACACTATATATTATTGA [CACACA_site7888] | 7.94 ± 0.86
8 | TATTAAAGCACCCATGCACACACACTAAGGAAAAGA [CACACA_site7961] | 11.6 ± 0.71
9 | TAAAATAAAAATATAGTGCACAGATTTTGATATTTT [GTGCAC_site9696] | 11.2 ± 0.23
10 | AAATACCTGATATATACACACTATGTTTTTCTTTTT [CACACA_site6680] | 7.77 ± 0.81
11 | ATAAATAAGATACGTACACACATATACAAAATATAC [CACACA_site3661] | 8.14 ± 0.26
12 | CAACAACAAATGAGAAGTACATAAATATTAACAATA [XGTACX_site4625] | 7.68 ± 0.4
13 | AAATTTATATAATATTGTACATTAAAAATTATATAT [XGTACX_site8009] | 7.73 ± 0.3
14 | GTCAATATTTAGATATGTACTAAGGAGTGCTATATA [XGTACX_site222] | 10.2 ± 0.55
15 | AATAAAATTTGCGATGCACACAGAATAGCTAATATG [CACACA_site8983] | 7.96 ± 0.57
16 | TAATAACTACAAAAAAAAAAGAAAAATAGAAAAAGG [CACACA_negctrl_site1102] | 7.75 ± 0.67
17 | TGTAAATTATAACGTGCACACATATTTAAAATGAAA [CACACA_site8915] | 11.2 ± 0.15
18 | ATTTTTCTAAAATACTGTACAAAGGTGCATAAAAAG [XGTACX_site4425] | 11.8 ± 0.87
19 | AAAAAAATTACGCAAGTGCATATAATTTAACAAAAA | 9.625 ± 0.007
20 | AAATATTTATAAATTGCACACAAATAATAACATTAT [CACACA_site8737] | 8.47 ± 0.099

Row | Sequence | gcPBM binding intensity (ln)
21 | TGTGCACGCATATACACACACAAATACAATGATAAA [CACACA_site6656] | 8.92 ± 0.11
22 | TATATATATATATGTATGCACTTTAATTTTATAAGG | 9.85 ± 0.26
23 | TTTTATGCGCAATAAGTGCATTTAAAATATATATAT | 11 ± 0.13
24 | AAATATATAAAAGTATGTACATATGAAAAATATATA [XGTACX_site6165] | 8 ± 0.52
25 | TATAAATAGATATATACACACTTGTGCAGAATATTA [CACACA_site7112] | 9.37 ± 0.099
26 | AATGTCATCATATTCATATATATTTATTTCTTTTTG [GTGCAC_negctrl_site500] | 7.68 ± 0.57
27 | TGTGCATAAATTTATGCACACATAAAAAAAAAAAAA [CACACA_site8954] | 11.5 ± 0.93
28 | AAAAAATTTTGAAATTGTACATATATAAAAAATATA [XGTACX_site2629] | 7.59 ± 0.29
29 | TTGTATTTCCTTAGGAGTACACATAAATAAGTAAAT [XGTACX_site6677] | 8.22 ± 0.092
30 | AAAAAAAATTATATTTGTACGCATTAAAAAATCTAA [XGTACX_site1616] | 7.64 ± 0.26
31 | TTTTTTTTTTTTTTTTTTTTTTTTGGGTCCCATACA [CACACA_negctrl_site913] | 8.1 ± 0.63
32 | TTTTTTCTTAAAATTTGTACATAGTGCAATTTTTTT [XGTACX_site5509] | 9.5 ± 0.69
33 | CATCATAGAGTGGAGTGTACAAATATGTCAACATAT [XGTACX_site2264] | 7.99 ± 0.55
34 | TATATATATATATATGCATGTACATATATTTGTTAT [TGCATGCA_site379] | 9.45 ± 0.14
35 | AAATATAAGAAAAAGGTGCTTTTTTTTTTTTTTTTT [GTGCAC_site9700] | 9.79
36 | TTATATTTGATAGTTTGTACATATAATTATTATCAT [XGTACX_site5676] | 7.86 ± 0.42
37 | ATGTTTGAGCCTAAGGTGCATATAAAAATATATGTG [GTGCAC_site9690] | 11 ± 0.66
38 | TATAATATGACAAGAAGTACATATATTTACATATAT [XGTACX_site1571] | 7.54 ± 0.29
39 | TTAACGTAAAATATAGTGCATAGTATCATATTGATA [GTGCAC_site9527] | 9.5 ± 0.099
40 | ATATATATATATAATGCACACATTATGAATTATGTA [CACACA_site3384] | 11.3 ± 0.26

Row | Sequence | gcPBM binding intensity (ln)
41 | AAAAATAAAAGGTGTGCACACAAAAATATATATATA [CACACA_site8507] | 9.74 ± 0.26
42 | AATACATATTCAAAGGTGCAAAATAAAAATATACAT [GTGCAC_site9743] | 11.2 ± 0.44
43 | CCTACAATTCGTAATACACACACATATATATATATA [CACACA_site9251] | 9.29 ± 0.25
44 | TTTTTTTTTTTTAATGCACACAGTGAACTTTTACTT [CACACA_site3567] | 11.3 ± 0.36
45 | TAAAATATTATCTACGCACACATTAAAATAAAAAAA [CACACA_site3709] | 8.32 ± 0.2
46 | TTCATATTCGATAAAGTGCATTAATTTTATTTATCA | 11.3 ± 0.73
47 | GTAATATTAATATAATGTACAAAATGAAACATATAT [XGTACX_site6219] | 7.71 ± 0.57
48 | CACTAAAAGAAACACACACACACACCCATATATATA [CACACA_site4151] | 8.44 ± 0.75
49 | ATCAAAATGTTAAAGATACACACCTAACAAACACAA [CACACA_site955] | 7.96 ± 0.19
50 | AATTATTGTGAAGGGAAAACAAAAAAGTTTATAATT [CACACA_negctrl_site1337] | 8.01 ± 0.72
51 | AATACAATAAAATAGTGTACATATATATTATGTATA [XGTACX_site8258] | 7.63 ± 0.27
52 | AATCAATTAATATTAGCATAAAATTTTATTATTTTG [XGTACX_negctrl_site479] | 7.46 ± 0.71
53 | AATTTAATATAATGCACACATAAAAAAAAATTCAAA [CACACA_site2062] | 11 ± 0.79
54 | CATCATCTTTTAAAGGTGCATAATAATATTGTTAAT | 11.4 ± 0.69
55 | TACATATTGATATATACACACAAAAAAATAAATTCT [CACACA_site6198] | 7.61 ± 0.54
56 | TTTATAGTTTTTAATAGTACACATATTTTTAAGTAT [XGTACX_site5498] | 7.89 ± 0.2
57 | TATATATATATATATTGTACACATTGTGTTTAAATA [XGTACX_site5104] | 9.43 ± 0.44
58 | AATAGTAAAAATCACTGTACGTTTATTTTTAAAATG [XGTACX_site1035] | 7.79 ± 0.28
